KCNH2 3.1 block: inhibitors of human KCNH2 3.1 potassium channel isoform; U2OS KCNH2 3.1, thallium flux FluxOr; hits give low values; activity change, % (tested at about 1.8 µM); 0.95% of 340,000 active;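 active = maximum activity change below -70%; inconclusive = maximum activity change from -70% to -50%; inactive = maximum activity change above -50%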;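 note: thallium influx rate constant from kinetic fluorescence after stimulation buffer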
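U2OS cells transduced with KCNH2 3.1 mutant virus (1.77 x 10^8 /mL, 4 h), plated overnight at 37 C, loaded 45 min with FluxOr dye plus Red40 quencher. Thallium flux rate constant from kinetic reads after stimulation buffer, normalised to controls.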
hERG WT inh: blocks the wildtype human KCNH2 potassium channel. Q12809. U2OS, BacMam KCNH2, thallium flux FluxOr; hits give low values. activity change, % at 1.84 µM. 0.37% of 340,000 active. AID 720551;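 active = maximum activity change below -70%; inconclusive = maximum activity change between -70% and -50%; inactive = maximum activity change above -50%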
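U2OS cells were transduced with wild-type KCNH2 virus (2.03 x 10^8 / mL) for 4 h at room temperature, then cultured overnight at 37 C. Thallium flux was read with FluxOr dye. Rate constants were normalized to DMSO controls.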
KinaseGlo FLuc: counter-screen: inhibitors of Kinase-Glo firefly luciferase | Kinase-Glo luciferase, ATP luminescence, 8 min | Q27757 | 0.28% of 200,000 active | Potency, µM (doses to about 38.3 µM), for the others: top-dose activity change, negative = inhibition, most hits filed as inhibitors; active = well fitted inhibition curve with a large enough effect; inconclusive = small, poorly fitted or top-dose-only effect; note: potency is the fitted concentration of half-maximal effect; nearly all actives have a fitted effect of over 60% in size
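Kinase-Glo luciferase light output from ATP and luciferin was measured with 10 uM ATP, within the enzyme's linear range. Buffer: 50 mM imidazole pH 7.2, 50 mM KCl, 7 mM MgCl2, 0.01% Tween 20, 0.05% BSA; luminescence read after 8 min at ambient temperature.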
* marks the source's active call; other numbers are inactive results; ? = inconclusive; . = not tested or not shown; [ ] = dose if it differs, or a comment. An excerpt weighted towards active compounds, which were near 1.2% of everything screened. % is set by controls: 0 for no effect and ±100 for the full control effect.

SMILES	KCNH2 3.1 block	hERG WT inh	KinaseGlo FLuc
Cc1cc(C)c2[nH]c(=O)c(CN(Cc3ccco3)C(=S)NCC3CCCO3)cc2c1 (configuration not stated)	-6.5	-5.7	-0.4%
C[C@@H]1CN([C@@H](C)CO)C(=O)CCCn2nncc2CO[C@H]1CN(C)Cc1ccc(Oc2ccccc2)cc1	-7.4	10.2	.
COC(=O)CN(C)C(=O)c1ccccc1OC1CCN(S(C)(=O)=O)CC1	-1.6	-15.8	.
O=C(O)/C=C\c1c2ccc(=O)c(O)c-2oc2c(O)c(O)ccc12	.	.	-3.3%[7.66 µM]
Cc1ccc(CCNC(=O)C2CCCN(S(=O)(=O)N3CC(C)CC(C)C3)C2)cc1 (configuration not stated)	-14.4	-16.6	.
CC1(NC(=O)C2CCN(C(=O)Nc3ccccc3)CC2)CCS(=O)(=O)C1 (configuration not stated)	-24.0	-7.5	.
Cc1cccc(NC(=O)c2ccco2)c1C	12.4	4.5	.
CCN(Cc1ccc(OC)c(COC)c1)CC1CCCN(CCc2cccc(OC)c2)C1 (configuration not stated)	-8.9	41.6	.
COc1ccc(CN2C(=O)C(C)N(C(=O)c3c(F)cccc3F)c3ccccc32)cc1 (configuration not stated)	11.1	-2.9	.
N#Cc1ccc(OCC(O)CN2CCN(C(c3ccccc3)c3ccccc3)CC2)cc1 (configuration not stated)	-99.8*	-84.1*	.
CCN(CC)S(=O)(=O)c1cc(NC(=O)c2cccc(N3C(=O)CCC3=O)c2)ccc1Cl	3.1	-0.7	.
Cc1ncoc1C(=O)Nc1ncc([N+](=O)[O-])s1	-1.7	6.3	11.2µM*
N#Cc1ccc(OCC(O)CN2CCN(c3ncc(C(F)(F)F)cc3Cl)CC2)cc1 (configuration not stated)	-100.5*	?	.
CCC(CC)c1nnc(NC(=O)CN2C(=O)NC3(CCCC3)C2=O)s1	8.0	3.4	.
Cc1cc(-c2ccccc2)nc2c(Br)c(C(=O)O)nn12	-82.2*	-4.8	.
Cc1cc(NC(=O)CCC(=O)N(C(C(=O)NC(C)(C)C)c2ccccc2Cl)C(C)(C)C)no1 (configuration not stated)	-164.6*	7.7	.
N#Cc1ccc(OCC(O)CN2CCN(CC(O)COc3ccc(C#N)cc3)CC2)cc1 (configuration not stated)	-107.0*	-147.1*	.
CC1CCN(C(=O)CCCC(=O)N2CCC(C)CC2)CC1	19.6	-70.8*	.
Cc1cc(NS(=O)(=O)c2ccc(NC(=O)COc3ccc(C#N)cc3)cc2)nc(C)n1	-3.0	-10.5	.
COc1cc(/C=C/C(=O)OCC(=O)NC2CCS(=O)(=O)C2)ccc1OC(F)F (configuration not stated)	-167.2*	3.9	.
Cc1ccc2cc(CN(Cc3ccco3)C(=S)NCC3CCCO3)c(=O)[nH]c2c1C (configuration not stated)	-82.3*	-1.3	1.0%
COc1ccccc1OCCSc1nc2ccccc2n1CC(N)=O	12.3	-27.8	.
CCN(CC)c1ccc2cc(C(C)=O)c(=O)oc2c1	-27.7	17.2	-3.1%
COC(=O)[C@@H]1C[C@@]2(O)[C@H](O)[C@H](O)[C@H](O)C[C@H]2N1Cc1ccc(N2CCOCC2)cc1	.	.	-10.5%
COc1ccccc1N(CC(=O)Nc1ccc2c(c1)OCCO2)S(=O)(=O)c1ccc(C)cc1	-27.1	2.8	.
SMILES	KCNH2 3.1 block	hERG WT inh	KinaseGlo FLuc
Cc1ccc(-c2cc(=O)c3cc(F)ccc3[nH]2)cc1	-14.4	4.7	-1.3%
COc1ccc(CNC(=O)C2(CC3CC(c4ccccc4)=NO3)CCN(C(=O)OC(C)(C)C)CC2)cc1 (configuration not stated)	5.5	2.5	.
COc1cccc(OCC(O)CN2CCC(Cc3ccccc3)CC2)c1 (configuration not stated)	-48.9	39.3	-5.7%
Cc1ccc(NC(=O)COC(=O)CCc2c(C)nc3ncnn3c2C)cc1	32.3	4.0	.
Cc1ccc(C23CC4CC(CC(C(=O)NC(C)C)(C4)C2)C3)cc1	-5.7	31.1	.
O=C(c1ccc([N+](=O)[O-])o1)N1CCN(c2nc3c(Cl)cccc3s2)CC1	-20.2	3.6	.
Cc1nc(-c2cccc(S(=O)(=O)N3CCCC(C)C3)c2)cs1 (configuration not stated)	-1.4	4.2	0.2%
CSc1ccc(C(=O)C2CCCN(C(=O)CCCn3cncn3)C2)cc1 (configuration not stated)	10.0	-3.2	.
O=C(Nc1ccc(-c2nc3ccccc3[nH]2)cc1)C1CCCO1 (configuration not stated)	5.3	-1.7	3.98µM*
CC(=O)N1CCN(c2ccc(NC(=S)NC(=O)/C=C/c3ccccc3)cc2)CC1	.	.	-0.1%
OC(COc1ccccc1F)CN1CCC(Cc2ccccc2)CC1 (configuration not stated)	?	-20.6	.
COc1ccccc1/C=C/C(=O)N1CCc2cc(OC)c(OC)cc2C1C (configuration not stated)	-2.7	-29.8	.
Cc1ccc(NC(=O)Nc2ncccc2C)cc1	-15.2	-4.0	-5.9%
O=C(COC(=O)C1=NNC(=O)CC1)NCCc1ccccc1	37.7	-5.8	.
COc1ccc(C(CNC(=O)c2cccc(NS(=O)(=O)c3ccccc3)c2)N2CCCC2)cc1 (configuration not stated)	9.6	-0.6	.
CC(=O)c1ccsc1B(O)O	.	.	-6.4%
O=C(NC1CCCCCC1)c1cccs1	-3.5	-83.2*	-18.4%
O=C(COC(=O)c1ccc(S(=O)(=O)N2CCCCC2)cc1)NCc1ccccc1	-25.2	-10.8	.
COc1ccc(NC(=O)c2cc(S(=O)(=O)N3CCCCC3)c[nH]2)cc1	-17.3	-9.7	.
O=C(Nc1ccc(CN2CCOCC2)cc1)c1ccc(-c2ccc(Cl)cc2Cl)o1	-86.8*	-0.1	-1.7%
CC(C)OP(=O)(OC(C)C)C(NC(=O)c1ccc(Br)cc1)c1ccccc1 (configuration not stated)	10.6	8.4	-3.7%
O=C1CN(C(=O)COC(=O)c2cc(Cl)ccc2[N+](=O)[O-])c2ccccc2N1	-5.3	0.1	.
Cc1ccc(CNc2ccc(N3CCOCC3)cc2)cc1	-6.9	-0.8	.
Nc1ccc2nc(-c3ccccc3)[nH]c2c1	-1.4	-8.8	?
Cc1cc(C)nc(N/N=C/C(Cl)=C/c2ccccc2)n1	-82.6*	6.6	17.0%
SMILES	KCNH2 3.1 block	hERG WT inh	KinaseGlo FLuc
COc1cccc(NC(=O)CN(C)C(=O)c2cc(S(=O)(=O)NCc3ccccc3)ccc2C)c1	-4.2	-8.7	.
N#Cc1c2n(c3c(=O)n(CC(=O)c4ccc([N+](=O)[O-])cc4)cnc13)CCCCC2	-16.0	-101.1*	4.0%
CCCCCCCn1c(=N)n(CC(O)c2ccco2)c2ccccc21 (configuration not stated)	-106.1*	-38.4	-1.8%
Cc1ccsc1/C=N/Nc1nc(=O)[nH]nc1C	-5.5	-1.8	4.47µM*
CC(C)C(=O)c1ccc(O)c(O)c1	-84.8*	1.5	.
Cc1cccc(C)c1NC(=O)C1CCCN1S(=O)(=O)c1ccccc1 (configuration not stated)	8.1	0.6	.
CC(C(=O)OCC(=O)c1ccc(Br)cc1)N1C(=O)C2C3CCC(C3)C2C1=O (configuration not stated)	-18.9	4.1	.
Cc1cc(C(=O)Nc2cccc3c2O[C@H](CN(C)CC2CC2)[C@@H](C)CN([C@H](C)CO)C3=O)n(C)n1	20.3	-0.6	.

From PubChem
